From ChEMBL document CHEMBL3988442, “University of Dundee, Small-Polar-MMV Screening Library” (2021)
For some assays here: Potency and affinity values are given separately.

Columns and labels:
Set-up in all cases: scale not given: direction of the effect not stated beside the values
[1] = molecular target: Protein translocase subunit SecA (Escherichia coli (strain K12)) (UniProt P10408); experiment: Assay to Identify E. coli SecA ATPase Inhibitors; type: functional; conditions: 30 µM
[2] = molecular target: T1, Ubiquitin-activating enzyme e1, putative (Leishmania donovani (strain BPK282A1)) (UniProt E9BSI1); experiment: Leishmania donovani Ubiquitin Activating Enzyme (LdE1); type: functional; conditions: 30 µM
T1 sequence (whole entry): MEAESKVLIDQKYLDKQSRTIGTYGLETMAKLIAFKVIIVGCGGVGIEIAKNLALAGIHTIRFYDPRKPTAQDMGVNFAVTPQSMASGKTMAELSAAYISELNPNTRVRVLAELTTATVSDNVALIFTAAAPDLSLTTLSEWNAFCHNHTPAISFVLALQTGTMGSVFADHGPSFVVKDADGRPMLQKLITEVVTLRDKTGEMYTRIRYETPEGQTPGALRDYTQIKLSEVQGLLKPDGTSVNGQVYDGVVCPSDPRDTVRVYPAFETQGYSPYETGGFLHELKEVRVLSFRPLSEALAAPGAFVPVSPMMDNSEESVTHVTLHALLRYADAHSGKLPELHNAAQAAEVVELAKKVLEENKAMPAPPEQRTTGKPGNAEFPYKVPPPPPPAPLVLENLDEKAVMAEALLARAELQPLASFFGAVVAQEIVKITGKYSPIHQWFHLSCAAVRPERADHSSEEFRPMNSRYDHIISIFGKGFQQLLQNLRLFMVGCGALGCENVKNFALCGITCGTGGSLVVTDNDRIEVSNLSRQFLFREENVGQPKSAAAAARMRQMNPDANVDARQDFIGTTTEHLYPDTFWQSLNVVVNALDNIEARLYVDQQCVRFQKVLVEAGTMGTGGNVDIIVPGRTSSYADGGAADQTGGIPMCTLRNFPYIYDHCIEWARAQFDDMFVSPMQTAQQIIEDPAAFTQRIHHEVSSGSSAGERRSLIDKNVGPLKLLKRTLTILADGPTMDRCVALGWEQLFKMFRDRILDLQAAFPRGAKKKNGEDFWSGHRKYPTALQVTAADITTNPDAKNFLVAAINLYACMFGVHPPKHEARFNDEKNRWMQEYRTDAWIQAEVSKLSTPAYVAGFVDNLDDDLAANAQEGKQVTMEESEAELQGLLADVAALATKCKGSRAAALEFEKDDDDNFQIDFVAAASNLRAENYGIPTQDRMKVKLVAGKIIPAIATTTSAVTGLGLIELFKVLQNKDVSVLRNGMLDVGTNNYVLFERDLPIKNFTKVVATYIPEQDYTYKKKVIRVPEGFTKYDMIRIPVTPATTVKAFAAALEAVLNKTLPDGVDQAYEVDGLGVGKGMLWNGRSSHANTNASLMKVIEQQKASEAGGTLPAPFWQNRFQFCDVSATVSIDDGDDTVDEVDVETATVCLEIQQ

[3] = molecular target: AMP-activated protein kinase, AMPK (Homo sapiens) (UniProt P54646+O43741+P54619+Q9UGJ0+Q9Y478+Q13131+Q9UGI9); experiment: AMP-dependent Kinase enzyme assay. An in vitro enzyme assay that detects ADP turnover that is directly proportional to AMPK activity. This uses naive AMPK that is activated during the assay with MK-8722; type: functional; conditions: 30 µM
[4] = molecular target: Sialic acid-binding Ig-like lectin 9 (Homo sapiens) (UniProt Q9Y336); experiment: Hs-Siglec9 ALPHAscreen SOP 20170721; conditions: 10 µM
Trypanosoma cruzi = experiment: Trypanosoma cruzi phosphomannomutase and mannose-1-phosphate guanylyltransferase assay; type: functional; conditions: 10 µM
[5] = molecular target: T2, Arginase-2, mitochondrial (Homo sapiens) (UniProt P78540); experiment: in vitro enzyme assay to detect the production of urea directly proportional to the activity of Arginase II; type: functional; conditions: 33.3 µM; also: in the data most compounds retested in dose-response had high values
T2 sequence (whole entry): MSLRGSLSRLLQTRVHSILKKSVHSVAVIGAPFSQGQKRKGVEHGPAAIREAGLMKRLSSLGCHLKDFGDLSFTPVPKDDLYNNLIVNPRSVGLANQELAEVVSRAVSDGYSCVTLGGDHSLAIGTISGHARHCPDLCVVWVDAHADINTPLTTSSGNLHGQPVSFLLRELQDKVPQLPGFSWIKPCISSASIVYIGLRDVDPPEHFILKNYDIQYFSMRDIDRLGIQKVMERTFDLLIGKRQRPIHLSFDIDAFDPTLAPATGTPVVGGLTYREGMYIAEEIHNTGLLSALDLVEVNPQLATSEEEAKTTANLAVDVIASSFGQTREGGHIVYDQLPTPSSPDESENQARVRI

[6] = molecular target: T3, Proteasome subunit beta (Trypanosoma cruzi) (UniProt O96673); experiment: Trypanosoma cruzi proteasome chymotrypsin-like activity (TcProtChymo) assay.; also: in the data most compounds retested in dose-response had high values; type: functional; conditions: 9.37 µM
T3 sequence (whole entry): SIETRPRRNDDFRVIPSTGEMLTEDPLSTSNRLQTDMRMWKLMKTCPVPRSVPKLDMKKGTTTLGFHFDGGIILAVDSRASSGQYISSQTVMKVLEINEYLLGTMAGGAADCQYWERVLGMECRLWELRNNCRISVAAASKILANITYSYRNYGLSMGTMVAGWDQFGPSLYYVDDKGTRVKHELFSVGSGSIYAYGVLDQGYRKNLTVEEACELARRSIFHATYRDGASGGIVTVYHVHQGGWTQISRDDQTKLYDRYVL

Homo sapiens = species: Homo sapiens; experiment: To identify inhibition of the IFN signalling (Jak-Stat) pathway via expression of an eGFP reporter gene under the control of an IFN-stimulated response element (ISRE) containing MxA promoter.; type: functional; conditions: 30 µM
[7] = molecular target: T4, Tyrosyl-tRNA synthetase, putative (Trypanosoma cruzi (strain CL Brener)) (UniProt Q4DSP6); experiment: Trypanosoma cruzi tyrosyl tRNA synthetase (TcYRS) _High Tyrosine SOP; type: functional; conditions: 30 µM; also: in the data most compounds retested in dose-response had high values
T4 sequence (whole entry): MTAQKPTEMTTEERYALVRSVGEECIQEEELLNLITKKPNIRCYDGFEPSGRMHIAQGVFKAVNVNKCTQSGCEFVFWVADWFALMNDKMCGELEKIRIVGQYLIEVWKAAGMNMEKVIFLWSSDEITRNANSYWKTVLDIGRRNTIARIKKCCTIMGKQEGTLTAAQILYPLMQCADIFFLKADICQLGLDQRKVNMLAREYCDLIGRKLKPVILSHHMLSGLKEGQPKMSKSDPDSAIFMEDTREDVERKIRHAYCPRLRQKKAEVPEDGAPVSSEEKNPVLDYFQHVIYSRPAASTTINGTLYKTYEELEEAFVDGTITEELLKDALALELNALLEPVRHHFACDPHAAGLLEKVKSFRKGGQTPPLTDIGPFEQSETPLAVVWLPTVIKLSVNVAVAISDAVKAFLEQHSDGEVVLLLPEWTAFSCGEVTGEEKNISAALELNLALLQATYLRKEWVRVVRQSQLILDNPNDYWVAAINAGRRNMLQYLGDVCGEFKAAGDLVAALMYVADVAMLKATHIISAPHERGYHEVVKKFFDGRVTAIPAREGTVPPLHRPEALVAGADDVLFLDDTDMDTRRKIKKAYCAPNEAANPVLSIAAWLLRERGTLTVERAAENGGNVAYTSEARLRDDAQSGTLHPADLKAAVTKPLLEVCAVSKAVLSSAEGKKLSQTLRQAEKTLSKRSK

[8] = molecular target: T4, Tyrosyl-tRNA synthetase, putative (Trypanosoma cruzi (strain CL Brener)); experiment: Trypanosoma cruzi tyrosyl tRNA synthetase (TcYRS) SOP; type: functional; conditions: 30 µM
[9] = molecular target: Chromo domain-containing protein 1 (Saccharomyces cerevisiae (strain ATCC 204508 / S288c) (Baker's yeast)) (UniProt P32657); experiment: ScCHD-1 Enzyme Inhibition Assay; type: functional; conditions: 30 µM; also: in the data most compounds retested in dose-response had high values
Chain of Chromo domain-containing protein 1 (Saccharomyces cerevisiae (strain ATCC 204508 / S288c) (Baker's yeast)) (P32657 whole entry, the tested form may be a part): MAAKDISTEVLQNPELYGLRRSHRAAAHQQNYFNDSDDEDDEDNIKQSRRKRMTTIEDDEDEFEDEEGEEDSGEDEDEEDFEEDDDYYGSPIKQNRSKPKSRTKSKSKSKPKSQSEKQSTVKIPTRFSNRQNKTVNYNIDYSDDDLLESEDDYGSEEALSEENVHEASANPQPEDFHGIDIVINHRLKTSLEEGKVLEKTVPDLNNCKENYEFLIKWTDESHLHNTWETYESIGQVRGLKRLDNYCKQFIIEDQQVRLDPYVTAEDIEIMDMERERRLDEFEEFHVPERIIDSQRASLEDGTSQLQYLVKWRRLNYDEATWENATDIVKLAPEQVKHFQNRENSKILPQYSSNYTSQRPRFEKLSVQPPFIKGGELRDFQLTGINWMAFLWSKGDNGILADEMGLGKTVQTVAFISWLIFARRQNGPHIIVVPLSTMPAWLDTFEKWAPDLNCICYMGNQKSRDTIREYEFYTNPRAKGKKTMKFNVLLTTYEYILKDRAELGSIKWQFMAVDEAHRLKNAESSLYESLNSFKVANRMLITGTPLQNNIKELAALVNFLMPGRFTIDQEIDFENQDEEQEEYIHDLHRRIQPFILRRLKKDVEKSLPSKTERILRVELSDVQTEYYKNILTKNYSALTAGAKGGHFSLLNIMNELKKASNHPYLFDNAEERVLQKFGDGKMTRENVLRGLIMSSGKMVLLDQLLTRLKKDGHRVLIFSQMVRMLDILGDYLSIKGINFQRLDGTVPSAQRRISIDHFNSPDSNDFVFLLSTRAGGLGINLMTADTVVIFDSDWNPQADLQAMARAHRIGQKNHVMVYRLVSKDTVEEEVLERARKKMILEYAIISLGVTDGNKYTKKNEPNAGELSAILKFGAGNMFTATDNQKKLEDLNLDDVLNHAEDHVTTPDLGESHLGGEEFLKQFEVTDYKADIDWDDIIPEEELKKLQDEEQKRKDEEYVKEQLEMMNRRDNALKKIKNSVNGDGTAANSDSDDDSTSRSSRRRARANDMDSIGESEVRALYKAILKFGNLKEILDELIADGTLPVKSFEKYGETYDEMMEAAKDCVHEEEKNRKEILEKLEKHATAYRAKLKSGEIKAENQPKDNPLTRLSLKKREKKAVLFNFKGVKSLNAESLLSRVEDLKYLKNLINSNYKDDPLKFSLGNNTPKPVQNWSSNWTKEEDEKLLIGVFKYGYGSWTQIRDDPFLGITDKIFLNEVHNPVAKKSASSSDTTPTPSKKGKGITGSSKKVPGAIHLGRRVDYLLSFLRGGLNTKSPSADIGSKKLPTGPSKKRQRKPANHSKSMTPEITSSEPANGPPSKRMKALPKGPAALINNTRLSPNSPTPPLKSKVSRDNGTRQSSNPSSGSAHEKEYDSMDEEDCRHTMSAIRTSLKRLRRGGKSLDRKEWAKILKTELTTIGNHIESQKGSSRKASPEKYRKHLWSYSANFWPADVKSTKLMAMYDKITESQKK

Chain of Sialic acid-binding Ig-like lectin 9 (Homo sapiens) (Q9Y336 whole entry): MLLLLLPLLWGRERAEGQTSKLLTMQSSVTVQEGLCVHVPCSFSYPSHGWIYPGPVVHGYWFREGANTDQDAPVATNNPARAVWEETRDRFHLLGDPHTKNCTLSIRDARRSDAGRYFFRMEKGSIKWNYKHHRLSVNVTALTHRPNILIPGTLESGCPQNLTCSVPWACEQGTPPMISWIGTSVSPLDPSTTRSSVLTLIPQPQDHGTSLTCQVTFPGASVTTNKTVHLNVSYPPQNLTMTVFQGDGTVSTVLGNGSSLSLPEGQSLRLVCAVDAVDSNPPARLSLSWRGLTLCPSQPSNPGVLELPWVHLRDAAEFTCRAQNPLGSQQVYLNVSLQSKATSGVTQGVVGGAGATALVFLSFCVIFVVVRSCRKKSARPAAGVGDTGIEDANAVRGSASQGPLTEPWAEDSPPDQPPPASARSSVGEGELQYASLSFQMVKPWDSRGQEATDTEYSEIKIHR
Chain of Protein translocase subunit SecA (Escherichia coli (strain K12)) (P10408 whole entry): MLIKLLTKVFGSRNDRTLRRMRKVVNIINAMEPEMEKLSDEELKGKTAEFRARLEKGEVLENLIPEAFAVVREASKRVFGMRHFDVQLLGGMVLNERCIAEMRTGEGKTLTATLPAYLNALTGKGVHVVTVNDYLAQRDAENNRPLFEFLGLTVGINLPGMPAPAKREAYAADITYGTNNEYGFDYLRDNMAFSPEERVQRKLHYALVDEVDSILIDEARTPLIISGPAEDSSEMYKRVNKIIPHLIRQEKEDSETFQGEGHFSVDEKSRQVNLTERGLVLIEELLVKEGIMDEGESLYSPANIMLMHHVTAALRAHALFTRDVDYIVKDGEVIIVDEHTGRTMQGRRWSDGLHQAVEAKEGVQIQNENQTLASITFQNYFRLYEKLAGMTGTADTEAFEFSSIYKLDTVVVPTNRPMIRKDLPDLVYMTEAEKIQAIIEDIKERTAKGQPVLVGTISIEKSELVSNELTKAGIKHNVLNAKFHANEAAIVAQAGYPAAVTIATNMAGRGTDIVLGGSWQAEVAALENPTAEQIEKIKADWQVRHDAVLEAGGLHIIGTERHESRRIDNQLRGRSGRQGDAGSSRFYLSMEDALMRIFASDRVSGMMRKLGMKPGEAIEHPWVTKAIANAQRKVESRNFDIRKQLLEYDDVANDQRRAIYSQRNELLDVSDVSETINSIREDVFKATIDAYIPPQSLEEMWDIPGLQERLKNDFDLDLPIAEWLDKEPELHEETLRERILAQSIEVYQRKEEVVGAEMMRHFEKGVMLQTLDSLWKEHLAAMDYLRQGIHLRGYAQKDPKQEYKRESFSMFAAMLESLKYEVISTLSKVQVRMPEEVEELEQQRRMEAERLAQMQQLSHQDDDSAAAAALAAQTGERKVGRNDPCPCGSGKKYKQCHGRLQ

SMILES	Percent Effect [1] [%]	Percent Effect [2] [%]	Percent Effect [3] [%]	Percent Effect [4] [%]	Percent Effect (Trypanosoma cruzi) [%]	Percent Effect [5] [%]	Percent Effect [6] [%]	Percent Effect (Homo sapiens) [%]	Percent Effect [7] [%]	Percent Effect [8] [%]	Percent Effect [9] [%]
COc1ccc(OCC(=O)NS(=O)(=O)c2cc(F)ccc2F)cc1	-8	0	5.69	-4.95	-3.28	-3.33	5.34	22.6	-3.7	-4.88	-2.11
COc1ccc(NC(=O)NC(C)(C)c2noc(C)n2)cc1	-5.98	2.74	9.96	-2.01	0.979	5	13.5	7.14	4.3	12.5	-1.95
COc1ccccc1N1CCC(CNCc2cccc(C#N)c2)C1 (stereo unspecified)	-2.81	8.11	9.38	-7.09	3.11	-8.82	17.3	-10.4	13.3	18.5	10.3
Cn1ccnc1CN1CCN(CC(O)c2ccco2)CC1 (stereo unspecified)	-7.57	18.2	-3.75	-8.89	-1.86	-0.632	17.4	16.1	6.67	7.06	-4.92
Cc1ccc(CN(Cc2c[nH]cn2)C2CC(C)(C)NC(C)(C)C2)o1	-2.16	4.05	13.8	0.615	-9.49	-1.62	10.4	12.1	4.3	3.9	-10.2
NS(=O)(=O)CCNC(=O)c1nnn(-c2ccc(F)cc2)c1C1CC1	-0.864	8.11	-3.7	0.877	3.91	14.6	19.5	-4.31	9.9	15.8	-4.04
CC(C)c1nn(C)c(N(C)C)c1CNCC(O)c1ccccc1F (stereo unspecified)	-3.41	18.2	-14.7	3.26	0.562	-1.07	4.39	10.4	6.8	7.32	-8.47
CN1CC(=O)N(c2cccc(F)c2)CC12CCN(Cc1cccnc1)C2 (stereo unspecified)	1.08	7.79	4.97	4.25	-2.46	12.3	12.9	7.53	3.17	11.5	-1.97
N#CC1(C(=O)N2CCN(c3nccs3)CC2)CCCCC1	-1.57	13.2	7.71	8.98	-2.26	2.68	11	-3.2	7.35	17.1	-6.21
c1sc(C2CCCC2)nc1CN1CCn2c(nnc2C2CC2)C1	-6.12	5.41	0.718	-3.09	-2.14	-0.554	10.4	37.1	10.9	15.8	-4.21
Cc1n[nH]cc1C(=O)N1CCCC(n2nnc3cc(F)ccc32)C1 (stereo unspecified)	-5.29	5.33	7.57	-0.922	6.5	-3.5	11.7	5.51	5.32	11.5	-7.34
CCCn1nc2c(cc1=O)CN(CCS(C)(=O)=O)CC2	-6.22	-5.41	-30.8	22.6	2.17	-6.01	7.75	7.82	8.37	16.1	-11.1
Cn1cnc(S(=O)(=O)NCCCN2CCOCC2)c1Cl	-3.33	2.7	-5.32	-2.1	-10.5	26.1	7.21	16.1	4.43	3.7	-8.3
O=C(NC1CC1)c1cc(NC(=O)N2CCCC(O)C2)ccc1Cl (stereo unspecified)	-1.73	11	1.28	3.66	-5.36	1.6	16.4	-0.927	6.25	13.6	1.44
Nc1nc(CN2CCOC(Cn3cncn3)C2)nc2ccccc12 (stereo unspecified)	-2.89	0	2.62	-2.89	-1.02	0.924	-7.18	0.0129	1.98	3.66	6.29
Cc1ccc2c(n1)N(CCn1cccn1)CCN(C(=O)CC1CC1)C2	-3.68	5.41	-9.57	3.09	-4.4	1.74	10.6	10.3	-5.38	11.1	-7.62
